Results as given in PubChem BioAssay (Tox21).
Results filed as inconclusive are left out. Calls of active or inactive are those of the source. Unless noted, the call rests on the fitted dose curve; in most records, active means well fitted curve in the direction sought with a large enough effect in the repeat runs; inconclusive means weak or mixed curves; inactive means no such curve, though single readings can be large; an effect the other way counts as inactive or inconclusive.

Assays:
[1] = molecular target: Thyrotropin receptor (Homo sapiens) (UniProt P16473); assay: qHTS assay to identify small molecule agonists of the thyroid stimulating hormone receptor (TSHR) signaling pathway (AID 1224843; calls by dose curve; further: nearly all actives have a fitted effect of over 45% in size)
Thyrotropin receptor (Homo sapiens), sequence (P16473 whole entry, looked up): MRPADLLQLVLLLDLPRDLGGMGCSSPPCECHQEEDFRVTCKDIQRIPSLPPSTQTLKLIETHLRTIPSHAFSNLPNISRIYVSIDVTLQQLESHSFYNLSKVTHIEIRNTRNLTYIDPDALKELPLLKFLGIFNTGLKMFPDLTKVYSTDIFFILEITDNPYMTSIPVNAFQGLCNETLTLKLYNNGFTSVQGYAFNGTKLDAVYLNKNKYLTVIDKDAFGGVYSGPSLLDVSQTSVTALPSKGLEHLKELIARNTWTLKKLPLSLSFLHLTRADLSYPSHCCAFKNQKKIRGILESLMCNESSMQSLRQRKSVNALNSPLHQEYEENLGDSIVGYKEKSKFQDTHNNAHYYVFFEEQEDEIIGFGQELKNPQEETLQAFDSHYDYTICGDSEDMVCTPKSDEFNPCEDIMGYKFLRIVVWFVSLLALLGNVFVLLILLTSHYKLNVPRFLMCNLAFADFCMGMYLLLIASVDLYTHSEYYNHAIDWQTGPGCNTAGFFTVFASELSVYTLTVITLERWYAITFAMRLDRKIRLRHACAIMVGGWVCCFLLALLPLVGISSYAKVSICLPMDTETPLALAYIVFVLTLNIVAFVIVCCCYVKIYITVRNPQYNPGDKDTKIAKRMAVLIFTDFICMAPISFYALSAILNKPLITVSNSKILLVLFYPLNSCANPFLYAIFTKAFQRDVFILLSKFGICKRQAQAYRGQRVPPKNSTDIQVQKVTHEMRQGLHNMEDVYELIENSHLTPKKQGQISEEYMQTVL
In short: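 Agonist activity read as cAMP rise via d2/cryptate HTRF competition, 1 h room-temperature detection, in HEK293 cells expressing TSHR. Fifteen-point titrations, each run in triplicate, with a 30 min room-temperature incubation beforehand.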

[2] = qHTS assay to identify small molecule agonists of the hypoxia (HIF-1) signaling pathway - cell viability counter screen (AID 1224844; calls by dose curve; further: nearly all actives have a fitted effect of over 50% in size)
In short: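 Same wells as the HIF-1 reporter screen; ME-180 cells carrying HRE-bla, 17 hr treatment at 37C; CellTiter-Glo luminescence read after 30 min at room temperature.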

[3] = qHTS assay to identify small molecule agonists of H2AX (AID 1224845; active means well fitted activation curve with a large enough effect in the signal ratio in the repeat runs, not every such curve was filed as active; the % refers to the signal ratio)
In short: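 Phospho-H2AX Ser139 measured by HTRF (ex 320 nm; em 665 and 620 nm) after 24 hr antibody incubation. Compounds, 15 concentrations, 0.76% DMSO, were applied to CHO-K1 cells for 3hr at 37C before lysis.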

[4] = qHTS assay to identify small molecule agonists of the hypoxia (HIF-1) signaling pathway (AID 1224846; active means well fitted activation curve with a large enough effect in the signal ratio in the repeat runs, not every such curve was filed as active; the % refers to the signal ratio)
In short: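 In ME-180 cells bearing an HRE-bla construct, 17 h treatment with DMSO-dissolved compounds at 37C was followed by CCF4-AM loading to quantify reporter induction.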

[5] = qHTS assay to identify small molecule agonists of H2AX - cell viability counter screen (AID 1224847; calls by dose curve;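 further: wild-type CHO-K1 cells; top concentration of the series differs between compounds; nearly all actives have a fitted effect of over 30% in size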)
In short: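 For this counter screen, overnight-attached CHO-K1 cells received test compounds (15 concentrations, 0.76% DMSO final); 3 hr later at 37C, CellTiter-Glo reagent was added and luminescence recorded after 30 min at room temperature.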

[6] = qHTS assay to identify small molecule antagonists of the estrogen related receptor (ERR) signaling pathway from Tox21 library (AID 1224848); further: nearly all actives have a fitted effect of over 50% in size
In short: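 Luciferase luminescence (ONE-Glo, 30 min room temperature) was the read-out. Cells of the NTP-supplied ERR line, 2,000 per well, were given 6 h at 37 C before compound addition in DMSO and 18 h exposure at 37 C.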

[7] = qHTS RealTime-Glo MT Cell Viability Assay in HepG2 cells - 24 hour (AID 1224867); further: nearly all actives have a fitted effect of over 50% in size
In short: (§1)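 HepG2 cells (600/well) were dispensed with RealTime-Glo reagents, incubated 5 h at 37 °C, then treated with compounds in DMSO for up to 40 h. Nonlytic NanoLuc luminescence reflecting viable cells was read at each stated time point.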

[8] = qHTS RealTime-Glo MT Cell Viability Assay in HEK293 cells - 32 hour (AID 1224868); further: top concentration of the series differs between compounds; nearly all actives have a fitted effect of over 50% in size
In short: (§2)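 HEK293 cells seeded with NanoLuc/prosubstrate reagent, rested 5 h at 37 C, then dosed and kept at 37 C up to 40 h. Nonlytic real-time luminescence from viable cells read at 0, 8, 16, 24, 32 and 40 h.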

[9] = A CellTox Green Cytotoxicity Assay to monitor cytotoxicity in HEK293 cells - 0 hour (AID 1224869); further: nearly all actives have a fitted effect of over 50% in size
In short: (§3)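 Homogeneous no-lysis format: HEK293 cell suspension mixed with CellTox Green reagent, seeded, incubated 5 h at 37 C/5% CO2, then dosed by pintool with compound in DMSO.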

[10] = qHTS RealTime-Glo MT Cell Viability Assay in HepG2 cells - 40 hour (AID 1224870); further: nearly all actives have a fitted effect of over 50% in size
In short: (§4)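 Real-time viability: cells seeded at 600 per well together with NanoLuc and cell-permeant prosubstrate, compounds added after 5 h incubation. Luminescence tracked at 0, 8, 16, 24, 32 and 40 h of exposure.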

[11] = A CellTox Green Cytotoxicity Assay to monitor cytotoxicity in HEK293 cells - 40 hour (AID 1224871); further: nearly all actives have a fitted effect of over 45% in size
In short: as §3

[12] = qHTS RealTime-Glo MT Cell Viability Assay in HepG2 cells - 8 hour (AID 1224873); further: nearly all actives have a fitted effect of over 55% in size
In short: as §4

[13] = qHTS RealTime-Glo MT Cell Viability Assay in HEK293 cells - 40 hour (AID 1224874); details: RealTime-Glo luminescence; max response: active compounds read low; further: nearly all actives have a fitted effect of over 50% in size
In short: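 Measured as luminescence from the same continuously cultured HEK293 wells at successive time points (0, 8, 16, 24, 32, 40 h) after compound addition. Reagent present from seeding; dosing at 5 h; incubation 37 C.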

[14] = A CellTox Green Cytotoxicity Assay to monitor cytotoxicity in HEK293 cells - 24 hour (AID 1224875); further: nearly all actives have a fitted effect of over 45% in size
In short: as §3

[15] = A CellTox Green Cytotoxicity Assay to monitor cytotoxicity in HepG2 cells - 16 hour (AID 1224876); further: nearly all actives have a fitted effect of over 45% in size; further: potency means the concentration at half of the fitted maximal effect
In short: (§5)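 Fluorescent DNA-binding dye, 600 HepG2 cells/well, 5 h preincubation then compound in DMSO; same plates read at 0–40 h, 37 C.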

[16] = qHTS RealTime-Glo MT Cell Viability Assay in HepG2 cells - 32 hour (AID 1224877); further: nearly all actives have a fitted effect of over 55% in size
In short: as §1

[17] = A CellTox Green Cytotoxicity Assay to monitor cytotoxicity in HepG2 cells - 24 hour (AID 1224878); further: nearly all actives have a fitted effect of over 45% in size; further: potency means the concentration at half of the fitted maximal effect
In short: as §5

[18] = A CellTox Green Cytotoxicity Assay to monitor cytotoxicity in HepG2 cells - 40 hour (AID 1224879); further: nearly all actives have a fitted effect of over 40% in size; further: potency means the concentration at half of the fitted maximal effect
In short: as §5

[19] = qHTS RealTime-Glo MT Cell Viability Assay in HEK293 cells - 16 hour (AID 1224872)
In short: as §2

[20] = qHTS assay to identify small molecule agonists of the estrogen related receptor (ERR) signaling pathway from Tox21 library (AID 1224849; calls by dose curve; further: nearly all actives have a fitted effect of over 15% in size); details: ERR reporter cell line, ONE-Glo luciferase, 18 h; at 92.4 µM (top of the series) unless noted
In short: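 Reporter cells (ERR, NTP source) treated with Tox21 10K compounds 18 h, 37 C. Readout: ONE-Glo luminescence, 30 min RT.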
On the % scale 0 is the no-effect control and ±100 the full control effect.

CO[C@]12C[C@@H](COC(=O)c3cncc(Br)c3)CN(C)[C@@H]1Cc1cn(C)c3cccc2c13
active: Potency [15] 23.9 µM | Potency [17] 23.9 µM | Potency [18] 23.9 µM
inactive: Potency [1] | Potency [2] | outcome [3] | outcome [4] | Potency [5] | Potency [6] | Potency [7] | Potency [8] | Potency [9] | Potency [10] | Potency [11] | Potency [12] | max response [13] -5.48% | Potency [14] | Potency [16]

COC(C)(C)CCCC(C)CC=O (centres undefined)
inactive: Potency [1] | Potency [2] | outcome [3] | outcome [4] | Potency [6] | Potency [7] | Potency [8] | Potency [9] | Potency [10] | Potency [11] | Potency [19] | Potency [12] | max response [13] 3.83% | Potency [14] | Potency [17] | Potency [18]

CCCCCCCCCCCCCC=O
inactive: activation [1] 4.61% [at 8.39 µM] | activity change, negative = cytotoxicity [2] 0.368% [at 6.97 µM] | activation (H2AX phosphorylation) [3] -4.49% [at 14 µM] | activation [4] -0.206% [at 7.01 µM] | activity change, negative = cytotoxicity [5] 0.845% [at 14 µM] | activity, negative = inhibition [6] -0.715% [at 8.39 µM] | activity change, negative = cytotoxicity [7] -6.68% [at 6.97 µM] | activity change, negative = cytotoxic [8] 5.71% [at 6.97 µM] | cytotoxicity [9] -4.46% [at 6.97 µM] | activity change, negative = cytotoxic [10] -13.1% [at 6.97 µM] | cytotoxicity increase [11] 0.449% [at 6.97 µM] | activity change, negative = cytotoxicity [19] 1.71% [at 6.97 µM] | viability change, negative = cytotoxic [12] 0.248% [at 6.97 µM] | max response [13] 5.19% | activity change [14] -4.12% [at 6.97 µM, active compounds read high] | cytotoxicity [17] 1.56% [at 6.97 µM] | cytotoxicity increase [18] 0.942% [at 6.97 µM]

CCOC(=O)C(=O)OCC
inactive: Potency [1] | Potency [2] | outcome [3] | outcome [4] | Potency [5] | Potency [6] | Potency [7] | Potency [9] | Potency [10] | Potency [11] | Potency [19] | Potency [12] | max response [13] 6.27% | Potency [14] | Potency [15] | Potency [16] | Potency [17] | Potency [18]

N[C@H](C(=O)O)c1ccc(O)cc1
inactive: Potency [1] | activity change, negative = cytotoxicity [2] 4.56% [at 15.8 µM] | outcome [3] | activation [4] 0.0786% [at 15.8 µM] | Potency [5] | activity, negative = inhibition [6] 2.86% [at 19 µM] | activity change, negative = cytotoxicity [7] -0.341% [at 15.8 µM] | activity change, negative = cytotoxic [8] 3.67% [at 15.8 µM] | cytotoxicity [9] -2.5% [at 15.8 µM] | activity change, negative = cytotoxic [10] 1.99% [at 15.8 µM] | Potency [11] | activity change, negative = cytotoxicity [19] 4.17% [at 15.8 µM] | viability change, negative = cytotoxic [12] 0.244% [at 15.8 µM] | activity change [14] 0.19% [at 15.8 µM, active compounds read high] | cytotoxicity increase [15] -12.1% [at 15.8 µM] | activity change, negative = cytotoxic [16] 3.27% [at 15.8 µM] | cytotoxicity [17] -8.13% [at 15.8 µM] | cytotoxicity increase [18] -4.58% [at 15.8 µM]

C=C1CC[C@H]2C[C@@H]1C2(C)C
inactive: Potency [1] | Potency [2] | outcome [3] | outcome [4] | Potency [5] | Potency [7] | Potency [8] | Potency [9] | Potency [10] | Potency [11] | Potency [19] | Potency [12] | max response [13] 5.42% | Potency [14] | Potency [15] | Potency [16] | Potency [18]

CC(C)(C)c1nnc(NS(=O)(=O)c2ccccc2)s1
inactive: Potency [1] | Potency [2] | outcome [3] | outcome [4] | Potency [5] | activity change, positive = activation [20] -14.8% [at 42.5 µM] | Potency [7] | Potency [8] | Potency [9] | Potency [10] | Potency [11] | Potency [19] | Potency [12] | max response [13] 2.61% | Potency [14] | Potency [15] | Potency [16] | Potency [17] | Potency [18]

CC(C)CCCC(C)N (centres undefined)
inactive: Potency [1] | Potency [2] | outcome [3] | outcome [4] | Potency [5] | Potency [6] | Potency [7] | Potency [8] | Potency [9] | Potency [10] | Potency [11] | Potency [19] | Potency [12] | Potency [14] | Potency [15] | Potency [16] | Potency [17] | Potency [18]

O=C(O)CCCl
inactive: Potency [1] | Potency [2] | outcome [3] | outcome [4] | Potency [5] | Potency [6] | Potency [7] | Potency [8] | Potency [10] | Potency [11] | Potency [19] | Potency [12] | Potency [14] | Potency [15] | Potency [16] | Potency [17] | Potency [18]

CCN(CC)CCOCCOC(=O)C1(c2ccccc2)CCCC1
inactive: Potency [1] | Potency [2] | outcome [3] | Potency [5] | Potency [7] | Potency [9] | Potency [10] | Potency [11] | Potency [19] | Potency [12] | Potency [14] | Potency [18]

CCn1nc(C(=O)O)c(=O)c2cc3c(cc21)OCO3
inactive: Potency [1] | Potency [2] | outcome [3] | Potency [5] | Potency [6] | activity change, positive = activation [20] 7.18% [at 42.5 µM] | Potency [7] | Potency [8] | Potency [10] | Potency [11] | Potency [19] | Potency [12] | max response [13] 4.37% | Potency [16] | Potency [18]

NCCCNCCSP(=O)(O)O
inactive: activation [1] 0.0403% [at 8.39 µM] | activity change, negative = cytotoxicity [2] 6.46% [at 6.97 µM] | activation (H2AX phosphorylation) [3] -3.9% [at 14 µM] | activity change, negative = cytotoxicity [5] -5.36% [at 14 µM] | activity change, negative = cytotoxicity [7] 1.03% [at 6.97 µM] | cytotoxicity [9] -8.49% [at 6.97 µM] | activity change, negative = cytotoxic [10] 0.256% [at 6.97 µM] | cytotoxicity increase [11] -10.4% [at 6.97 µM] | activity change, negative = cytotoxicity [19] 0.443% [at 6.97 µM] | viability change, negative = cytotoxic [12] 0.144% [at 6.97 µM] | max response [13] 3.52% | activity change [14] -8.68% [at 6.97 µM, active compounds read high] | cytotoxicity increase [15] -2.65% [at 6.97 µM] | activity change, negative = cytotoxic [16] 1.78% [at 6.97 µM] | cytotoxicity increase [18] -11.2% [at 6.97 µM]

Cc1cccn2c(=O)c(-c3nnn[nH]3)cnc12
inactive: Potency [1] | activity change, negative = cytotoxicity [2] -2.16% [at 15.8 µM] | activation [4] -0.179% [at 15.8 µM] | Potency [5] | activity, negative = inhibition [6] 7.1% [at 19 µM] | activity change, positive = activation [20] 4.72% [at 19 µM] | activity change, negative = cytotoxicity [7] -2.42% [at 15.8 µM] | activity change, negative = cytotoxic [8] -0.452% [at 15.8 µM] | cytotoxicity [9] 3.94% [at 15.8 µM] | activity change, negative = cytotoxic [10] 2.03% [at 15.8 µM] | Potency [11] | activity change, negative = cytotoxicity [19] 2% [at 15.8 µM] | viability change, negative = cytotoxic [12] -11% [at 15.8 µM] | max response [13] 1.37% | activity change [14] 11.9% [at 15.8 µM, active compounds read high] | cytotoxicity increase [15] 6.14% [at 15.8 µM] | activity change, negative = cytotoxic [16] 3.38% [at 15.8 µM] | cytotoxicity [17] 3.1% [at 15.8 µM] | cytotoxicity increase [18] 1.54% [at 15.8 µM]
